# The source made the active and inactive calls. The call rests on the fitted dose curve; in most records, active means well fitted activation curve with a large enough effect; inconclusive means small, poorly fitted or top-dose-only effect, or effect the other way; inactive means flat fitted curve, though single readings scatter.
# Assay: Cellular Toxicity (caspase-3) Renal Proximal Tubule (AID 667);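 further: cells exposed to compound for 16 hours at 37 °C before detection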
# Settings: renal proximal tubule cells, primary cells freshly taken from rat, solvent-only wells 0%, staurosporine 100%; series mostly up to 91.7 µM
# Source text: NIH Chemical Genomics Center [NCGC]
# NIH Molecular Libraries Screening Centers Network [MLSCN]
# National Institutes of Environmental Health Sciences [NIEHS]
# National Toxicology Program [NTP]
# We have developed a 1536-well cell-based assay for quantitative high throughput screening (qHTS) against a number of cell lines to determine in vitro caspase 3/7 activity of small molecules. This particular assay uses the primary kidney proximal tubule cells freshly isolated from rat.
# NCGC Assay Protocol Summary:
# The Caspase-Glo 3/7 assay (Promega) is a homogeneous method to measure caspase-3 and caspase-7 activities in cultured cells. The quantitation of caspase 3/7 activity is based on the cleavage of a peptide-aminoluciferin substrate. After caspase cleaves the substrate the free aminoluciferin is liberated and serves as the substrate of luciferase, which generates the light. The luminescent signal is proportional to the amount of caspase 3/7 activity present.
# Using the Caspase-Glo 3/7 assay, the amount of caspase 3/7 activity was measured in the rat kidney proximal tubule cells with complete culture medium following compound treatment for 16 hours. The assay was performed in opaque white 1536-well plates. In the screen, staurosporine and doxorubicin were used as positive controls. Library compounds were measured for their ability to cause the activation of caspase 3/7 in the cell line, as reflected by an increase in luminescence signal, in a concentration-dependent manner. Data were normalized to the controls for basal activity (DMSO only) and 100% stimulation (10 uM staurosporine). AC50 values were determined from concentration-response data modeled with the standard Hill equation.
# qHTS protocol for caspase 3/7 assay in rat kidney proximal tubule cells
# [Step] [Parameter] [Value] [Description]
# 1. Reagent; 5 uL; 1000 rat kidney proximal tubule cells/well
# 2. Time; 5 hr; 37 °C incubation
# 4. Controls; 23 nL; doxorubicin 7 pM to 100 uM & staurosporine 1.4 pM to 20 uM
# 5. Time; 16 hr; 37 °C incubation
# 6. Reagent; 5 uL; Caspase-Glo 3/7 reagent
# 7. Time; 1 hr; Room Temperature
# 8. Detection; Luminescence; Viewlux plate reader
# Keywords: caspase 3/7, apoptosis, rat kidney proximal tubule cells, luminescence, NTPHTS, NTPHTS_NCGC, NIEHS, EPA, DSSTox, MLSMR, MLSCN, NIH Roadmap, qHTS, NCGC
row,Compound,outcome
1,Oc1ccc(Cl)cc1Cc1cc(Cl)ccc1O,inactive
2,CCCCC(CC)COC(=O)c1ccc(N(C)C)cc1 (stereo not given),inactive
3,O=C(O)c1ccc(S(=O)(=O)N(Cl)Cl)cc1,inactive
4,COc1cc([C@H]2Oc3cc([C@H]4Oc5cc(O)cc(O)c5C(=O)[C@@H]4O)ccc3O[C@@H]2CO)ccc1O,inactive
5,Oc1c(Cl)cc(Cl)c(Cl)c1Cc1c(O)c(Cl)cc(Cl)c1Cl,inactive
6,C/C=C/c1ccc(O)c(OC)c1,inactive
7,C=C[C@H]1CN2CC[C@H]1C[C@@H]2[C@@H](O)c1ccnc2ccc(OC)cc12,inactive
8,COc1ccc(C(=O)c2ccccc2)c(O)c1,inactive
9,OC[C@H]1O[C@@H]2O[C@H]3[C@H](O)[C@@H](O)[C@@H](O[C@H]4[C@H](O)[C@@H](O)[C@@H](O[C@H]5[C@H](O)[C@@H](O)[C@@H](O[C@H]6[C@H](O)[C@@H](O)[C@@H](O[C@H]7[C@H](O)[C@@H](O)[C@@H](O[C@H]8[C@H](O)[C@@H](O)[C@@H](O[C@H]1[C@H](O)[C@H]2O)O[C@@H]8CO)O[C@@H]7CO)O[C@@H]6CO)O[C@@H]5CO)O[C@@H]4CO)O[C@@H]3CO,inactive
10,NC(=O)c1ccccc1O,inactive
11,CCCN(CCC)S(=O)(=O)c1ccc(C(=O)O)cc1,inactive
12,COc1ccc(C(Cl)=C(c2ccc(OC)cc2)c2ccc(OC)cc2)cc1,inactive
13,CCOc1ccc(NC(C)=O)cc1,inactive
14,CCOc1ccccc1C(N)=O,inactive
15,NCCNc1cccc2ccccc12,inactive
